Experimental data reported in PubChem BioAssay.
Calls of active or inactive are those of the source. Unless noted, how the calls were made is not given here.

Assays:
[1] = system: Wnt5a (protein binding on small-molecule microarray); experiment: small molecules binding Wnt5a protein – biophysical, small-molecule microarray, 635/667 nm fluorescence, primary screen (AID 1142); conditions: 635 nm fluorescence, higher = more signal;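 further: fluorescence read at 667 nm with signal to noise per printed feature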
[2] = ATP-based viability of Huh7 replicon cells – cell-based, CellTiter-Glo luminescence, basal, 48 h, cytotoxicity control for HCV replication inhibitor project, primary screen (AID 1143); conditions: higher = more signal, called active from +8 up or from −8 down;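 further: Huh7 hepatoma cells carrying a hepatitis C replication reporter with no stimulus; test concentration not given here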
[3] = Pseudomonas biofilm growth suppression – PAO1 strain, BacTiter-Glo luminescence, LB-PBS, primary screen (AID 1144); conditions: P. aeruginosa PAO1 biofilm, 12 h, higher = more signal
[4] = basal CRE-LacZ reporter activity in PC12 – cell-based, unstimulated, primary screen (AID 1145); conditions: no forskolin, luminescence, 4.5 h, higher = more signal, called active from +8 up or from −8 down
[5] = forskolin-driven CRE-LacZ activity in PC12 – cell-based, CRE-LacZ reporter, forskolin-stimulated, primary screen (AID 1146); conditions: luminescence, 4.5 h, higher = more signal, called active from +8 up or from −8 down;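 further: PC12 cells with 6xCRE LacZ reporter stimulated by forskolin 10 µM; beta-galactosidase reporter signal reflecting CREB driven transcription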
[6] = target: Streptavidin (Streptomyces avidinii) (UniProt P22629); experiment: compounds binding control protein streptavidin – biophysical, small-molecule microarray, 635/667 nm fluorescence, artefact control for SMM compound annotation, primary screen (AID 1147); conditions: higher = more signal;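 further: signal reflects streptavidin binding to arrayed compounds as a control protein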
[7] = probe aInhba binding on compound microarray – biochemical, small-molecule microarray, 635/667 nm fluorescence, primary screen (AID 1148); conditions: higher = more signal;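 further: score merges 667nm spot fluorescence with signal-to-noise for antibody binding to printed compounds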
Torsin-1A (Homo sapiens) [8] = target: Torsin-1A (Homo sapiens) (UniProt O14656); experiment: TOR1A wild-type binding on microarray – cell lysate, small-molecule microarray, lysate, 635/667 nm, primary screen (AID 1149); conditions: COS7 hTOR1A-WT lysate, 635 nm fluorescence, higher = more signal
Torsin-1A (Homo sapiens) [9] = target: Torsin-1A (Homo sapiens) (UniProt O14656); experiment: torsin A mutant lysate binding on microarrays – cell lysate, small-molecule microarray, COS7 lysate, 635/667 nm fluorescence, primary screen (AID 1150); conditions: COS7 hTOR1A mutant lysate, 635 nm fluorescence, higher = more signal;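 further: score pools 667 nm emission and signal to noise measuring lysate protein binding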
[10] = system: Sonic hedgehog protein (Shh); experiment: Sonic hedgehog microarray binding compounds – biochemical, small-molecule microarray, 635/667 nm fluorescence, primary screen (AID 1151); conditions: 635 nm fluorescence, higher = more signal;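 further: Shh protein binding to compounds spotted on small-molecule microarray slides; score combines spot fluorescence intensity with signal-to-noise across triplicate slides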
[11] = optical density shifts of acrAB sulA E. coli – strain DRC41, OD650, 48 h, E. coli filamentation inducer project, primary screen (AID 1152); conditions: higher = more signal, called active from +8 up or from −8 down;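 further: E. coli MC1000 strain DRC41 lacking acrAB efflux pump and sulA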
[12] = probe aLefty1 binding on compound microarray – biochemical, small-molecule microarray, 635/667 nm fluorescence, primary screen (AID 1153); conditions: higher = more signal;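 further: score merges spot fluorescence with signal-to-noise ratio from the scanned slide images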
[13] = plasmodial surface anion channel blockers, osmotic lysis – cell-based, P. falciparum Indochina, OD700, 1 h, primary screen (AID 1154); conditions: P. falciparum Indochina infected RBC osmotic lysis, higher = more signal, called active from +8 up or from −8 down
[14] = plasmodial surface anion channel blockers, osmotic lysis – cell-based, P. falciparum Indochina, OD700, 2 h, primary screen (AID 1155);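 further: lysis reports solute entry through the parasite surface anion channel PSAC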; conditions: P. falciparum Indochina infected erythrocytes, higher = more signal, called active from +8 up or from −8 down
[15] = changes in parasitized red cell lysis, either direction – P. falciparum Indochina, OD700, 3 h, PSAC antagonist project, primary screen (AID 1156); conditions: P. falciparum-infected erythrocytes, osmotic lysis, higher = more signal, called active from +8 up or from −8 down
[16] = plasmodial surface anion channel blockers, osmotic lysis – cell-based, P. falciparum Indochina, OD700, 18 h, primary screen (AID 1157); conditions: P. falciparum Indochina infected erythrocytes, osmotic lysis OD700, 18 h; higher = more signal, called active from +8 up or from −8 down
[17] = S6 kinase pathway phospho-S6 level changes – cell-based, A549, cytoblot, luminescence, serum-stimulated, primary screen (AID 1158); conditions: 5 h, higher = more signal;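 further: serum-stimulated A549 lung adenocarcinoma cells; signal is phosphorylated S6 detected by cytoblot immunostaining with HRP secondary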
[18] = target: NADPH oxidase 2 (Homo sapiens) (UniProt P04839); experiment: compounds shifting NOX2 Amplex Red fluorescence – cell-based, HEK293-NOX2, PMA-stimulated, NOX inhibitor project, primary screen (AID 1159); conditions: 45 min, higher = more signal, called active from +8 up or from −8 down; further: test concentration not given here
[19] = target: NADPH oxidase 4 (Homo sapiens) (UniProt Q9NPH5); experiment: compounds shifting NOX4 Amplex Red fluorescence – cell-based, HEK293-NOX4, tetracycline-induced, NOX inhibitor project, primary screen (AID 1160); conditions: HEK293-NOX4, Amplex Red H2O2 fluorescence, 45 min; higher = more signal, called active from +8 up or from −8 down
[20] = target: NADPH oxidase 5 (Homo sapiens) (UniProt Q96PH1); experiment: compounds shifting NOX5 Amplex Red fluorescence – cell-based, HEK293-NOX5, NOX inhibitor project, primary screen (AID 1161); conditions: HEK293-NOX5, ionomycin, 45 min, higher = more signal
Chain of NADPH oxidase 5 (Homo sapiens) (Q96PH1 whole entry, looked up): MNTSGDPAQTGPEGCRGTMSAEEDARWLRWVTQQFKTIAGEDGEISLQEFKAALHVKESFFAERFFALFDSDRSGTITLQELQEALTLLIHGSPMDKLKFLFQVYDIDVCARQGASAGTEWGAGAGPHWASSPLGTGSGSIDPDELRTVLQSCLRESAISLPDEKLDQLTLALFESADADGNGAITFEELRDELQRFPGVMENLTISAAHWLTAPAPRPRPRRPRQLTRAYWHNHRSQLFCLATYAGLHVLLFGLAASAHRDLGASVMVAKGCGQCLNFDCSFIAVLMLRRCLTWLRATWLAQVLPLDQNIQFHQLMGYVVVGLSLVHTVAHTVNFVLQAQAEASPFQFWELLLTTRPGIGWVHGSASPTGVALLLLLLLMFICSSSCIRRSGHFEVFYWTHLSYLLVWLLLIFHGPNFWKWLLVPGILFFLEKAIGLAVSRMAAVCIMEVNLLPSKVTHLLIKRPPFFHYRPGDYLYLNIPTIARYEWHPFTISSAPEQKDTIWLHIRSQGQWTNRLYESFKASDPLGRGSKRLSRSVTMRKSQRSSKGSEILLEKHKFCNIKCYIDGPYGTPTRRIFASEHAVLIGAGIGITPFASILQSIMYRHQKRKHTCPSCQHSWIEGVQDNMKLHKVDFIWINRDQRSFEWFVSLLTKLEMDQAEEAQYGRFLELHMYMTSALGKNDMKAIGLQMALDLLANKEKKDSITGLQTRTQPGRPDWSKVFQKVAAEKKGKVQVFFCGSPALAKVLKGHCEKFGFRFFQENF

Chain of Streptavidin (Streptomyces avidinii) (P22629 whole entry, looked up): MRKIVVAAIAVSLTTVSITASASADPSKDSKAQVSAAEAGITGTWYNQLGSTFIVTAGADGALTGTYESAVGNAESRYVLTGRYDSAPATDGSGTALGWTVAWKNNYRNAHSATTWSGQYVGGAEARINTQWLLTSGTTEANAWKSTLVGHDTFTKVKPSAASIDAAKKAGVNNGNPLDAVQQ
Chain of NADPH oxidase 2 (Homo sapiens) (P04839 whole entry, looked up): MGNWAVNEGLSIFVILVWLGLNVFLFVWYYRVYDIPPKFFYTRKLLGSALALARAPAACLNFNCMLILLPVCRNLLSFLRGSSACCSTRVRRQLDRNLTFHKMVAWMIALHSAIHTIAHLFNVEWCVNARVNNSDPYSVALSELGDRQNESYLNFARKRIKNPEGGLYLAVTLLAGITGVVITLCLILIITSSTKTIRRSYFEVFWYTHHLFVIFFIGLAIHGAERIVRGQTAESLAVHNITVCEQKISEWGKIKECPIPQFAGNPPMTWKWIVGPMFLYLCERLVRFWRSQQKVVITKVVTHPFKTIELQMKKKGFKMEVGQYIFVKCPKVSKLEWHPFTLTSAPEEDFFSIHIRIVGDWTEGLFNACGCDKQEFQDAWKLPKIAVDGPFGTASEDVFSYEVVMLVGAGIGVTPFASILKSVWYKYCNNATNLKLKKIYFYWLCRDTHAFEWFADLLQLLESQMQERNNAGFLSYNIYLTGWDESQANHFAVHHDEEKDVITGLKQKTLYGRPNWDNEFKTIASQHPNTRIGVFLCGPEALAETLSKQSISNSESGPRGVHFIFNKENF
Chain of NADPH oxidase 4 (Homo sapiens) (Q9NPH5 whole entry, looked up): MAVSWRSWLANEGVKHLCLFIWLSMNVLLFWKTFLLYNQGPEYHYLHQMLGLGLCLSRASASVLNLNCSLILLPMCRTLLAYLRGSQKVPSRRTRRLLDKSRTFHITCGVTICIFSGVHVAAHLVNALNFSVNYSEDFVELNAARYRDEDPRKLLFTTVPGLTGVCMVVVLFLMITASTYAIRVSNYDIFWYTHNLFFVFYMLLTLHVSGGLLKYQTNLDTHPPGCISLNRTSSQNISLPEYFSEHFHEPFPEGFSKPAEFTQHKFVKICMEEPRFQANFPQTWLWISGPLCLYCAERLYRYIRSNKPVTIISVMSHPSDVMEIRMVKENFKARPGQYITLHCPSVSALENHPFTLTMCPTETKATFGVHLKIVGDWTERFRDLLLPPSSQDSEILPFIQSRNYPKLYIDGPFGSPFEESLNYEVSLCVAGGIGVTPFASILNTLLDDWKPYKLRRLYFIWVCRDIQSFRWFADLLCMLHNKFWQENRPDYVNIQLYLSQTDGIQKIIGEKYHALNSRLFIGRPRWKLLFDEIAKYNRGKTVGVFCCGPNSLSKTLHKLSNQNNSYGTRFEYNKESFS
Chain of Torsin-1A (Homo sapiens) (O14656 whole entry, looked up): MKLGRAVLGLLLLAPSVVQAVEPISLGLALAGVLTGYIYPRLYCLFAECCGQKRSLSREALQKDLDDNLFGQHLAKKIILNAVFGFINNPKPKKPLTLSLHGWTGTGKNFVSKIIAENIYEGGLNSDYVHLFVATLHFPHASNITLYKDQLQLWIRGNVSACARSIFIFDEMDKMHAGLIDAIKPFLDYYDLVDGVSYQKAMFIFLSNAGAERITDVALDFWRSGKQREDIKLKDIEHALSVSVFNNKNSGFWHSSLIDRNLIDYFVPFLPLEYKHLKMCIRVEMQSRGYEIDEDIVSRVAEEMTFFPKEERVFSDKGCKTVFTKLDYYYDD

Row | Compound | composite z-score [1] | z-score [2] | z-score [3] | z-score [4] | z-score [5] | composite z-score [6] | composite z-score [7] | composite z-score (Torsin-1A (Homo sapiens) [8]) | composite z-score (Torsin-1A (Homo sapiens) [9]) | composite z-score [10] | z-score [11] | composite z-score [12] | z-score [13] | z-score [14] | z-score [15] | z-score [16] | z-score [17] | z-score [18] | z-score [19] | z-score [20]
1 | COc1ccc([Si](C)(C)[C@@H]2[C@@H](CCO)O[C@]3(C(=O)N(Cc4cccc(N5CCOC5=O)c4)c4ccccc43)[C@H]2C)cc1 | 0.183 | -5.47 (inactive) | -0.631 (inactive) | 8.62 (active) | -0.905 (inactive) | 0.424 | 0.0569 | 0.531 | 0.226 | 0.529 | -0.196 (inactive) | 0.0357 | 31.3 (active) | 29.8 (active) | -0.28 (inactive) | 3.29 (inactive) | 0.715 | -0.327 (inactive) | 2.15 (inactive) | 1.98
2 | NCCCCCNC(=O)[C@H]1C[C@H]2C(=O)N3CCC[C@H]3C(=O)N2[C@H]1c1ccc(O)cc1 | 0.354 | 0.173 (inactive) | -0.12 (inactive) | 0.285 (inactive) | 0.165 (inactive) | 1.23 | 0.336 | 1.66 | 1.09 | 1.65 | -0.607 (inactive) | 1.17 | 0.888 (inactive) | 0.0655 (inactive) | -1.9 (inactive) | 0.0061 (inactive) | -0.604 | 0.0724 (inactive) | 0.719 (inactive) | -0.182
3 | C=CCN1C(=O)[C@]2(O[C@H](CCO)[C@@H]([Si](C)(C)c3ccc(OC)cc3)[C@@H]2C)c2cc(N(C=O)c3ccccc3)ccc21 | -0.223 | -7.67 (inactive) | -0.2 (inactive) | 32.2 (active) | -3.14 (inactive) | 0.0699 | -0.082 | -0.376 | 0.0507 | 0.572 | 0.35 (inactive) | 0.0774 | 9.23 (active) | 3.66 (inactive) | -0.452 (inactive) | 2.29 (inactive) | 1.53 | 0.474 (inactive) | 0.446 (inactive) | 0.327
4 | CCOC(=O)C[C@H]1[C@H](OC(=O)c2cc3ccccc3oc2=O)[C@@H](NC(=O)CC(C)C)c2cc(OCCCO)ccc2N1C(=O)c1ccccc1 | 0.175 | -3.29 (inactive) | 1.25 (inactive) | 10.4 (active) | -1.37 (inactive) | 0.131 | -0.0986 | 0.272 | 0.205 | 0.595 | 2.61 (inactive) | -0.0601 | 0.522 (inactive) | -1.18 (inactive) | 0.71 (inactive) | -2.17 (inactive) | 1.96 | -0.403 (inactive) | 0.0665 (inactive) | 0.622
5 | C=CC[C@]12N=C(c3ccc(OCCCO)cc3)O[C@H]1c1ccccc1N(CCS(=O)(=O)c1ccccc1)C2=O | 0.382 | -3.24 (inactive) | -0.438 (inactive) | -1.04 (inactive) | -1.87 (inactive) | 1.07 | -0.101 | 0.695 | 0.79 | 1.39 | -0.913 (inactive) | 0.204 | 31.2 (active) | 28 (active) | 2.35 (inactive) | 7.99 (inactive) | 0.852 | -2.24 (inactive) | 0.939 (inactive) | -2.12
6 | CCOC(=O)C[C@H]1[C@H](OC(=O)c2ccc(C(=O)c3ccccc3)cc2)[C@@H](NC(=O)c2ccccc2)c2cc(OCCCO)ccc2N1C(=O)c1ccccc1 | 0.261 | -0.622 (inactive) | -0.948 (inactive) | -0.346 (inactive) | 1.13 (inactive) | 0.512 | 0.0541 | 0.138 | 0.628 | 0.907 | -0.402 (inactive) | 0.228 | 2.54 (inactive) | 0.218 (inactive) | 0.0495 (inactive) | 0.357 (inactive) | -0.294 | -0.613 (inactive) | 0.646 (inactive) | 0.0914
7 | CO[C@H]1O[C@H](CO)[C@@H](OC(=O)Nc2cccc(F)c2)[C@H](OC(=O)Nc2ccccc2)[C@H]1OC(=O)Nc1ccccc1 | 0.701 | -4.58 (inactive) | -0.703 (inactive) | -0.0484 (inactive) | -1.22 (inactive) | -0.0985 | 0.226 | 1.28 | 0.616 | 1.61 | -0.198 (inactive) | 0.435 | 4.41 (inactive) | 1.13 (inactive) | -0.711 (inactive) | 0.986 (inactive) | 0.627 | -6.46 (inactive) | -1.09 (inactive) | -2.13
8 | COC(=O)C[C@H]1O[C@@H](CCc2ccccc2)[C@@H](C)[C@@H]1[Si](C)(C)c1ccc(OC)cc1 | 0.0073 | -1.76 (inactive) | 0.315 (inactive) | -0.87 (inactive) | -0.687 (inactive) | -0.604 | -0.0963 | -0.247 | -0.23 | -0.243 | -0.95 (inactive) | -0.188 | 2.54 (inactive) | 0.719 (inactive) | -0.0062 (inactive) | -0.0887 (inactive) | 0.0216 | 1.34 (inactive) | -0.0337 (inactive) | -2.06
